This note sets out measurements from PubChem BioAssay AID2401 (Southern Research Specialized Biocontainment Screening …, 2010).

Screen size: about 2,200 compounds; about 530 (24%) were called active. Only a sample is shown. Measured potencies and affinities stand elsewhere. Values without a mark were called inactive.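 How the source made its calls: active means inhibition above a set limit at one or more concentrations of the dose series; inactive means inhibition under that limit at every dose.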

The assay is described as follows: S. Typhimurium nonspecific reporter signal inhibition – Salmonella Typhimurium, GFP fluorescence, counter-screen for PhoP regulon inhibitor project, dose response (AID 2401).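 Further: S. typhimurium with Mg-insensitive nmpC-GFP reporter grown at 10 µM Mg2+; drop in reporter fluorescence reflects general culture growth inhibition.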 To be noted: 4 h; series mostly up to 150 µM; inhibition: at the top concentration. A general note: A counterscreen serves to expose hits that act by an unwanted route or on another target.
For `Cc1ccc(C(=O)Nc2ccccc2C(N)=O)o1`, the inhibition (usually the relative decrease from the control value, in per cent) is 4.25%.

For the compound `COc1cccc(Cn2cnc3c(NS(=O)(=O)c4cccc(Cl)c4Cl)c(C)c(C)cc32)c1`, the “inhibition” value was 19.3%.

As for `CC(C)(C)c1ccc(NC(=O)COC(=O)c2ccc([N+](=O)[O-])s2)cc1`, the “inhibition” value is 34%.

For `Cc1[nH]c2ccccc2c1C(=O)CN1CCSCC1`, the “inhibition” value is -12.8%.

As for `Cc1cc(=O)oc(C)c1C(=O)NCc1cccnc1`, the “inhibition” value is -5.26%.

`Cc1nn(CCOc2ccccc2)c(=O)n1-c1ccc(F)cc1`: the “inhibition” value is -24.6%.

With `Cc1ccc(C(=O)NNc2c3ccccc3nc3ccccc23)cc1`, the “inhibition” value is -21.8%.

On to `Cc1cccc(NC(=O)Cn2c(/C=C/c3ccccc3)nc3ccccc32)c1`, for which the “inhibition” value is -18%.

On to `Cc1cccc(OCC(=O)NNc2c3ccccc3nc3ccccc23)c1`, for which the “inhibition” value is -23.7%.

Regarding `O=C(NCc1ccco1)c1c2c(nc3ccccc13)CCC2`, the “inhibition” value is -4.54%.

Turning to `Cc1ccc(CSCc2nc3ccccc3[nH]2)cc1`, the “inhibition” value is 19.2%.

Regarding `Cc1ccccc1NC(=O)c1sc2nc3c(c(-c4ccco4)c2c1N)CCC3`, the “inhibition” value was -7.73%.

With `Cn1c(-c2ccc3c(c2)OCO3)cnc1NCc1cccc(Cl)c1`, the “inhibition” value was 1.41%.

For `CC(=O)c1c(C)n([O-])c2ccccc2[n+]1=O`, the “inhibition” value is 26.2%.

Turning to `COC(=O)c1sccc1NC(=O)C1C2C=CC(O2)C1C(=O)O` (configuration not stated), the “inhibition” value is 24.6%.

With `COC(=O)c1ccc2nc(C(F)(F)F)[nH]c2c1`, the “inhibition” value was 3.54%.

As for `N#CCCN(C(=O)CN1C(=O)NC2(CCCC2)C1=O)c1ccccc1F`, the “inhibition” value was -3.96%.

On to `O=C1C(Nc2ccccc2)=C/C(=N/S(=O)(=O)c2cccs2)c2ccccc21`, for which the “inhibition” value was 21.1%.

Take `COc1cc(C=O)ccc1OCCCOc1ccccc1[N+](=O)[O-]`: the “inhibition” value was 4.63%.

Turning to `Cc1snc(S(=O)(=O)/C(C#N)=N\Nc2ccccc2)c1C#N`, the “inhibition” value is -6.54%.

Regarding `C(=Nc1ccc(Nc2ccccc2)cc1)c1ccc2ccccc2c1`, the “inhibition” value is -4.57%.

For `Cc1ccsc1C=Nc1ccc(O)cc1`, the “inhibition” value was -36.1%.

In the case of `Cc1nnc(NC(=O)CSc2ncnc3scc(-c4ccccc4)c23)s1`, the “inhibition” value is -33.5%.

In the case of `Cc1onc(-c2c(F)cccc2Cl)c1C(=O)Nc1cccc(Cn2cccn2)c1`, the “inhibition” value is -0.75%.

`CCOc1ccc(NC(=O)CCC(=O)n2nc(C)cc2C)cc1`: the “inhibition” value is -4.16%.

As for `COc1cc(OC)c(C(=O)Nc2ccc(S(=O)(=O)Nc3ncccn3)cc2)cc1OC`, the “inhibition” value is -24.9%.

For `COc1nccnc1NS(=O)(=O)c1ccc(NC(=S)NC(=O)c2cccnc2)cc1`, the “inhibition” value is -42.9%.

For the compound `Cc1ccc(-c2nc3ccccc3s2)cc1S(=O)(=O)N1CCCC1`, the “inhibition” value was -16.7%.

For `CCOC(=O)Cc1ccc2sc(-c3ccccc3)nc2c1`, the “inhibition” value was -22%.

Regarding `COc1ccc(C2=NOC(C(=O)Nc3ccc(C)cc3)C2)cc1OC` (configuration not stated), the “inhibition” value was 2.64%.

For the compound `COc1cccc(C2CC(c3ccccc3OC)n3nc(N)nc3N2)c1` (configuration not stated), the “inhibition” value is -20.8%.

Consider `CCCc1cc(C(=O)NNC(=S)NC(C)c2ccccc2)cs1` (configuration not stated), for which the “inhibition” value is -35.7%.

As for `Cc1ccc(-n2sc3ccccc3c2=O)cc1S(=O)(=O)N1CCCCC1`, the “inhibition” value was 8.77%.

On to `CCNC(=O)COC(=O)CCC(=O)c1cccs1`, for which the “inhibition” value was -7.69%.

Turning to `FC(F)(F)c1cc(C(F)(F)F)c2ccc(Oc3ccccc3)nc2n1`, the “inhibition” value is 9.05%.

On to `Fc1ccccc1COc1ccc(Br)cc1CNCc1ccncc1`, for which the “inhibition” value is 1.55%.

With `O=C(Cc1ccccc1)NCc1ccc(F)cc1`, the “inhibition” value was -30.9%.

For the compound `O=C(Nc1ccc(S(=O)(=O)Nc2nccs2)cc1)c1cc(-c2ccccc2)nc2ccccc12`, the “inhibition” value was 4.41%.

As for `COc1ccc(C(C)=O)c2c(O)cccc12`, the “inhibition” value is 4.56%.

In the case of `CC1(C)CC(=O)C2=C(C1)OC1=C(C(=O)CC(C)(C)C1)C2c1ccc(O)cc1O`, the “inhibition” value is 9.69%.

In the case of `c1ccc(-n2cnc3cc(NCc4ccccn4)ccc32)cc1`, the “inhibition” value was -4.69%.

`CCOC(=O)C1(S(=O)(=O)c2ccccc2)CCN(Cc2ccc(Cl)cc2)CC1`: the “inhibition” value is 5.17%.

For the compound `O=C(Nc1ccc2c(c1)oc1ccccc12)N1CCOCC1`, the “inhibition” value is -7.09%.

As for `CCOc1ccccc1OCC(=O)Nc1ccc(S(=O)(=O)Nc2nc(C)cc(C)n2)cc1`, the “inhibition” value was -11.6%.

For the compound `Cc1ccc(SC(c2ccc(C)cc2)C(Cn2cncn2)C(=O)c2ccccc2)cc1` (configuration not stated), the “inhibition” value is -15.4%.

As to `CN(C)c1nc(N)nc(Cn2ccnc2)n1`, the “inhibition” value was -5.04%.

On to `N/C(=N\OC(=O)c1cccs1)C1(c2ccc(Cl)cc2Cl)CC1`, for which the “inhibition” value was -14.9%.

Regarding `C=CCc1ccccc1OCC(O)CN1CCN(CCN2C(=O)c3cccc4cccc(c34)C2=O)CC1` (configuration not stated), the “inhibition” value is 1.41%.

In the case of `COc1cccc(C2CC(=O)Nc3cc(OC)c(OC)c(OC)c32)c1OC` (configuration not stated), the “inhibition” value was -6.54%.

On to `COc1cc(C2Nc3cccc4cccc(c34)N2)cc(OC)c1O`, for which the “inhibition” value is 23.9%.

`C=C(C)Cn1c(CCn2c3ccccc3c3ccccc32)n[nH]c1=S`: the “inhibition” value is 4.79%.

As for `CN(C(=O)c1cccc(C#N)c1)c1nnc(-c2cnccn2)s1`, the “inhibition” value is 1.99%.

For `Cn1c(CC(=O)Nc2ccc(Cl)c(Cl)c2)nnc1SCC(=O)Nc1nccs1`, the “inhibition” value was -37.2%.

For `Cc1cc2ncn(CC(O)COc3cccc(C(=O)O)c3)c2cc1C` (configuration not stated), the “inhibition” value was -28.7%.

For the compound `N#Cc1c(N)nc(SCC(=O)NC2CCCCC2)c(C#N)c1-c1ccc(Cl)cc1`, the “inhibition” value is -24.1%.

`Fc1cccc(NCc2cn3ccccc3n2)c1`: the “inhibition” value is 23.2%.

`O=S(=O)(c1ccc(N2CCCC2c2nc3ccccc3s2)nc1)N1CCOCC1` (configuration not stated): the “inhibition” value was -14.8%.

Turning to `Nc1nnc(Sc2ccc(Cl)cc2[N+](=O)[O-])s1`, the “inhibition” value was -0.98%.

Regarding `CCN(CC)c1ccc(/C=N/NC(=S)NCc2ccccc2)c(O)c1`, the “inhibition” value was 9.66%.

For the compound `C(=C\c1ccccc1)/C=N/Nc1nc2ccccc2[nH]1`, the “inhibition” value was 19.1%.

Turning to `CN(c1cccc(Cl)c1)S(=O)(=O)c1cccc(C(=O)Nc2nc3ccccc3[nH]2)c1`, the “inhibition” value was 16.2%.

As to `C#CCn1cc(/C=N/Nc2nc3ccccc3[nH]2)c2ccccc21`, the “inhibition” value is 31.1%.

For `COc1ccc(/C=C/c2nc3ccccc3n2Cc2ccccc2OC)cc1`, the “inhibition” value was -5.49%.

On to `COc1ccccc1NC(=O)Cn1nnc(-c2ccccc2NC(=O)c2cccs2)n1`, for which the “inhibition” value was -10.7%.

Turning to `COC(=O)CSc1nnc(-c2ccco2)n1Cc1ccco1`, the “inhibition” value is -13.6%.

For `Cc1cccc(-n2nc3c(c2NC(=O)c2ccco2)CSC3)c1C`, the “inhibition” value is -29.7%.

Turning to `O=C(C[n+]1cc(-c2ccccc2)n2c1CCCCC2)c1ccc(Cl)cc1`, the “inhibition” value was -22.6%.

For `C/C(=N/Nc1nc(-c2ccc(Cl)cc2)cs1)c1cccs1`, the “inhibition” value is -20.6%.

In the case of `CCN(CC)CC(=O)Nc1nc(-c2ccc(Cl)cc2)cs1`, the “inhibition” value was -3.92%.

Consider `COc1ccc(OC)c(NC(=S)NCCCN2CCOCC2)c1`, for which the “inhibition” value is -26.6%.

On to `CN(CCNS(=O)(=O)c1ccc2c(c1)oc(=O)n2C)Cc1ccccc1`, for which the “inhibition” value is 14.6%.

For `Cc1cc(C)c(C#N)c(SCC(O)CS(=O)(=O)Cc2ccccc2)n1` (configuration not stated), the “inhibition” value was -4.96%.
